Experimental findings from PubChem BioAssay (NCI) are described below.

About 79,000 compounds went through this panel and 15% of them were active in at least one assay; those are over-represented in the sample as a whole. Values without a mark were called inactive. Active and inactive are the calls of the source. No stated cut-off is given here; in the data, active means growth inhibition above about 70%; inactive means the rest.

The first experiment can be described thus: NCI Yeast Anticancer Drug Screen. Data for the bub3 strain (AID 167). The settings on record: S. cerevisiae bub3 mutant strain, at 1.2 µM, active compounds read high. Summed up: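 In this screen, a yeast mutant lacking normal mitotic checkpoint function is challenged with compound. Relative growth versus vehicle gives the inhibition value.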
Take `CS(=O)(=O)SCc1ccc([N+](=O)[O-])cc1`: the growth inhibition is 6%.

As for `Cc1csc(=S)n1OC(=O)NC1CCCCC1`, the growth inhibition is 3%.

`CCOc1ccc(NC(=O)C2=C(C)NC(C)=C(C(=O)Nc3ccc(OCC)cc3)C2c2cccc([N+](=O)[O-])c2)cc1`: the growth inhibition was -3%.

Turning to `CC(C)(C)N=C(NO)c1ccccc1`, the growth inhibition is -6%.

In the case of `CCCCC/C(=C(\C#N)C(=O)OCC)c1ccccc1`, the growth inhibition is 0%.

In the case of `O=C(NCCCl)Sc1ccc(Cl)cc1`, the growth inhibition is 2%.

Consider `O=C1Nc2ccc(Br)cc2C1=Nc1ccc2c(c1)OCO2`, for which the growth inhibition was -26%.

For `CCC(C)OC(=O)Nc1ccc(C)c(NC(=O)OC(C)CC)c1` (stereo not drawn), the growth inhibition was -3%.

In the case of `O=C(O)c1cc2ccc(Cl)cc2c(O)c1C1=CCCCC1`, the growth inhibition was 14%.

Take `CN(C)Cc1cc(N=Nc2ccc(Cl)cc2)ccc1OC(=O)c1ccccc1`: the growth inhibition was -2%.

As for `CN1CCN(C(=O)/C=C/C(=O)c2ccccc2)CC1`, the growth inhibition is -3%.

`CCCC/C=C/C(C)(C(=O)OCC)C(=O)OCC`: the growth inhibition is -6%.

Take `Cc1nc(-c2cc3cc([N+](=O)[O-])ccc3oc2=O)cs1`: the growth inhibition was -15%.

On to `Cc1nc2ccccc2nc1NNc1ccccc1`, for which the growth inhibition was 6%.

In the case of `CN(C)[C@@H]1C(=O)C(C(N)=O)=C(O)[C@@]2(O)C(=O)C3=C(O)c4c(O)cccc4C[C@H]3C[C@@H]12`, the growth inhibition was -8%.

On to `COc1ccc(NC(=O)CC2SC(=Nc3ccccc3C)NC2=O)c([N+](=O)[O-])c1` (stereo not drawn), for which the growth inhibition was 2%.

Turning to `COc1cc(O)c2c(c1O)C(=O)c1cc(C)ncc1C2=O`, the growth inhibition is 14%.

For the compound `CSc1nnc(SC)nn1`, the growth inhibition is 11%.

For the compound `COc1cc(/C=C2\CCC/C(=C\c3ccc(O)c(OC)c3)C2=O)ccc1O`, the growth inhibition is -5%.

Take `CN(C)CCNC(=O)c1cccc2cc([N+](=O)[O-])ccc12`: the growth inhibition was -12%.

Take `CCC(C)(C)c1ccc(Oc2cccc(C(=O)O)c2)cc1`: the growth inhibition was -8%.

In the case of `CCCCCCSc1ncnc2[nH]ncc12`, the growth inhibition is 4%.

Take `CC(=O)Nc1ccc(/C=C/[N+](=O)[O-])cc1`: the growth inhibition was -4%.

Take `CCOC(=O)c1[nH]n(-c2ccccc2)c(=O)c1C=NC(=S)C(N)=S`: the growth inhibition was -8%.

`CCCC(O)C1CC(C(C)C)CCC1C` (stereo not drawn): the growth inhibition is -3%.

For the compound `O=[n+]1c2ccccc2n([O-])c2cc(Br)ccc21`, the growth inhibition was 42%.

As to `CN(C)CCNC(=O)c1cccc2c1Oc1c(cccc1[N+](=O)[O-])O2`, the growth inhibition was 25%.

For `Nc1ncc(-c2ccc(Br)cc2)s1`, the growth inhibition is -8%.

Turning to `Cc1cc2cc3cc(C)c(N)cc3nc2cc1N`, the growth inhibition is -20%.

Turning to `CC12C(=O)OC(=O)C(c3ccccc31)c1ccccc12`, the growth inhibition was -7%.

As for `c1ccc2c(OCC3CO3)cccc2c1` (stereo not drawn), the growth inhibition is -3%.

For the compound `CCOC(=N)c1ccc(O)c(OC)c1`, the growth inhibition is 7%.

With `Nc1cc(N)c(N=Nc2cccc3c(S(=O)(=O)O)cccc23)cc1N=Nc1cc([N+](=O)[O-])ccc1O`, the growth inhibition was -6%.

Consider `COC(=O)Oc1cc(Cl)c(Cl)cc1Cl`, for which the growth inhibition is 1%.

With `O=C(O)C1CC(c2ccccc2)=NN1c1ccccc1` (stereo not drawn), the growth inhibition was -28%.

For the compound `COc1cc([C@@H]2c3cc4c(cc3[C@@H](Nc3ccc(NC(=O)c5cc([N+](=O)[O-])cn5C)cc3)[C@H]3COC(=O)[C@H]23)OCO4)cc(OC)c1O`, the growth inhibition was -10%.

Turning to `O=C(O)c1ccccc1/C=N/N=C1c2ccccc2-c2ccccc21`, the growth inhibition was -3%.

For the compound `O=C1CC(=O)c2ccccc21`, the growth inhibition was -2%.

In the case of `Nc1ncnc2c1ncn2C1OC(CO)CC1O` (stereo not drawn), the growth inhibition is -6%.

Staying with this experiment, now noted: S. cerevisiae bub3 mutant strain, at 3.7 µM, active compounds read high.
For `CS(=O)(=O)SCc1ccc([N+](=O)[O-])cc1`, the growth inhibition is 40%.

Consider `Cc1csc(=S)n1OC(=O)NC1CCCCC1`, for which the growth inhibition is 99% (active).

On to `CCOc1ccc(NC(=O)C2=C(C)NC(C)=C(C(=O)Nc3ccc(OCC)cc3)C2c2cccc([N+](=O)[O-])c2)cc1`, for which the growth inhibition is -2%.

On to `CC(C)(C)N=C(NO)c1ccccc1`, for which the growth inhibition is -9%.

As for `CCCCC/C(=C(\C#N)C(=O)OCC)c1ccccc1`, the growth inhibition was 2%.

Take `O=C(NCCCl)Sc1ccc(Cl)cc1`: the growth inhibition was 0%.

In the case of `O=C1Nc2ccc(Br)cc2C1=Nc1ccc2c(c1)OCO2`, the growth inhibition was -22%.

As for `CCC(C)OC(=O)Nc1ccc(C)c(NC(=O)OC(C)CC)c1` (stereo not drawn), the growth inhibition was -2%.

Take `O=C(O)c1cc2ccc(Cl)cc2c(O)c1C1=CCCCC1`: the growth inhibition was -8%.

As to `CN(C)Cc1cc(N=Nc2ccc(Cl)cc2)ccc1OC(=O)c1ccccc1`, the growth inhibition was -2%.

For the compound `CN1CCN(C(=O)/C=C/C(=O)c2ccccc2)CC1`, the growth inhibition was 3%.

On to `CCCC/C=C/C(C)(C(=O)OCC)C(=O)OCC`, for which the growth inhibition is -5%.

For the compound `Cc1nc(-c2cc3cc([N+](=O)[O-])ccc3oc2=O)cs1`, the growth inhibition was -2%.

Turning to `Cc1nc2ccccc2nc1NNc1ccccc1`, the growth inhibition was 9%.

On to `CN(C)[C@@H]1C(=O)C(C(N)=O)=C(O)[C@@]2(O)C(=O)C3=C(O)c4c(O)cccc4C[C@H]3C[C@@H]12`, for which the growth inhibition is -7%.

Regarding `COc1ccc(NC(=O)CC2SC(=Nc3ccccc3C)NC2=O)c([N+](=O)[O-])c1` (stereo not drawn), the growth inhibition was -1%.

As to `COc1cc(O)c2c(c1O)C(=O)c1cc(C)ncc1C2=O`, the growth inhibition was 13%.

In the case of `CSc1nnc(SC)nn1`, the growth inhibition was 27%.

Turning to `COc1cc(/C=C2\CCC/C(=C\c3ccc(O)c(OC)c3)C2=O)ccc1O`, the growth inhibition was -2%.

`CN(C)CCNC(=O)c1cccc2cc([N+](=O)[O-])ccc12`: the growth inhibition was -27%.

Take `CCC(C)(C)c1ccc(Oc2cccc(C(=O)O)c2)cc1`: the growth inhibition is -2%.

`CCCCCCSc1ncnc2[nH]ncc12`: the growth inhibition is 7%.

Turning to `CC(=O)Nc1ccc(/C=C/[N+](=O)[O-])cc1`, the growth inhibition is -5%.

In the case of `CCOC(=O)c1[nH]n(-c2ccccc2)c(=O)c1C=NC(=S)C(N)=S`, the growth inhibition is -4%.

In the case of `CCCC(O)C1CC(C(C)C)CCC1C` (stereo not drawn), the growth inhibition was -2%.

`O=[n+]1c2ccccc2n([O-])c2cc(Br)ccc21`: the growth inhibition is 63%.

With `CN(C)CCNC(=O)c1cccc2c1Oc1c(cccc1[N+](=O)[O-])O2`, the growth inhibition is 31%.

As for `Nc1ncc(-c2ccc(Br)cc2)s1`, the growth inhibition was -8%.

For the compound `Cc1cc2cc3cc(C)c(N)cc3nc2cc1N`, the growth inhibition is -5%.

`CC12C(=O)OC(=O)C(c3ccccc31)c1ccccc12`: the growth inhibition is -5%.

Turning to `c1ccc2c(OCC3CO3)cccc2c1` (stereo not drawn), the growth inhibition was -5%.

In the case of `CCOC(=N)c1ccc(O)c(OC)c1`, the growth inhibition is 17%.

With `Nc1cc(N)c(N=Nc2cccc3c(S(=O)(=O)O)cccc23)cc1N=Nc1cc([N+](=O)[O-])ccc1O`, the growth inhibition is 6%.

For `COC(=O)Oc1cc(Cl)c(Cl)cc1Cl`, the growth inhibition is 3%.

For the compound `O=C(O)C1CC(c2ccccc2)=NN1c1ccccc1` (stereo not drawn), the growth inhibition was -22%.

Consider `COc1cc([C@@H]2c3cc4c(cc3[C@@H](Nc3ccc(NC(=O)c5cc([N+](=O)[O-])cn5C)cc3)[C@H]3COC(=O)[C@H]23)OCO4)cc(OC)c1O`, for which the growth inhibition was 0%.

On to `O=C(O)c1ccccc1/C=N/N=C1c2ccccc2-c2ccccc21`, for which the growth inhibition was -1%.

Turning to `O=C1CC(=O)c2ccccc21`, the growth inhibition was -1%.

Turning to `Nc1ncnc2c1ncn2C1OC(CO)CC1O` (stereo not drawn), the growth inhibition was -2%.
